# Assay outcomes deposited in PubChem BioAssay by National Center for Advancing Translational Sciences (NCATS).
# Gal4-VP16 FLuc – Gal4-VP16 reporter inhibition counter-screen | actives 3.5% (n = 310,000) | Drosophila S2 Gal4-VP16 UAS-luciferase, luminescence, 20 h | Potency, µM (top dose mostly 53.6 µM), most hits filed as inhibitors;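 note: Gal4-VP16 expression switched on by copper sulfate through the metallothionein promoter; nearly all actives have a fitted effect of over 50% in size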
# TDP1 cell CPT – growth inhibition of DT40 Tdp1-/-;hTDP1 cells with camptothecin (screen for TDP1 inhibitors); Potency, µM (top dose mostly 46.2 µM), actives largely listed as inhibitors; AID 686979; chicken DT40 Tdp1-/-;hTDP1 cells + 20 nM CPT, ATP luminescence, 48 h; actives 12% (n = 420,000); note: nearly all actives have a fitted effect of over 55% in size
#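 Chicken DT40 Tdp1-/- cells complemented with human TDP1, 400 cells/well, exposed to compounds plus 20 nM camptothecin for at least 48 h at 37 C; viability read as ATP content by CellTiter-Glo luminescence.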
# DT40 TDP1 no CPT – qHTS for Inhibitors of human tyrosyl-DNA phosphodiesterase 1 (TDP1): qHTS in cells in absence of CPT. DT40 Tdp1-/- hTDP1 cells, no CPT, ATP luminescence, 48 h. Potency, µM (highest dose often 46.2 µM), actives largely listed as inhibitors. actives 15% (n = 420,000). AID 686978, 2013; note: nearly all actives have a fitted effect of over 55% in size
#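 Cells were dispensed at 400 per well, compounds added by pin tool, plates incubated ≥48 hr at 37 °C, then CellTiter-Glo added for 30 min at room temperature before luminescence reading. Line: DT40 Tdp1-/- complemented with hTDP1; camptothecin omitted.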
# ELG1 DNA repair – inhibitors of ELG1-dependent DNA repair in HEK293T cells; HEK293T ELG1-luciferase reporter, luminescence, 16 h; DNA damage induced by 5-fluorouridine; AID 504467; Potency, µM (doses to about 46.1 µM), most hits filed as inhibitors; actives 2.3% (n = 330,000); note: nearly all actives have a fitted effect of over 55% in size
#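 Overnight (16 hr) co-exposure of 2,000 cells/well to 5-fluorouridine and compound at 37 °C preceded detection. Luciferase was quantified via ONE-Glo luminescence; loss of signal denotes inhibition.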
# 12-LOX inh – ALOX12 (human) lipoxygenase inhibition. AID 1671190. Potency, µM (doses to about 108 µM), actives largely listed as inhibitors. actives 1.1% (n = 580,000). P18054. purified 12hLO, xylenol orange hydroperoxide absorbance
#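 Hydroperoxide product was detected by ferrous iron/xylenol orange as the 573 to 405 nm absorbance ratio. Arachidonic acid at 40 uM (final) was turned over for 30 min at room temperature by 150 nM human 12hLO, pH 7.0 Hepes buffer, after 15 min compound preincubation.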
# RORgamma inh – ROR gamma (mouse) transcription inhibition; Drosophila S2 Gal4-RORgamma UAS-luciferase reporter, 20 h; Potency, µM (doses to about 53.6 µM), usual class: inhibitors; actives 5.4% (n = 310,000); note: nearly all actives have a fitted effect of over 60% in size
# Target sequence (P51450 whole entry, looked up, the tested form may be a part): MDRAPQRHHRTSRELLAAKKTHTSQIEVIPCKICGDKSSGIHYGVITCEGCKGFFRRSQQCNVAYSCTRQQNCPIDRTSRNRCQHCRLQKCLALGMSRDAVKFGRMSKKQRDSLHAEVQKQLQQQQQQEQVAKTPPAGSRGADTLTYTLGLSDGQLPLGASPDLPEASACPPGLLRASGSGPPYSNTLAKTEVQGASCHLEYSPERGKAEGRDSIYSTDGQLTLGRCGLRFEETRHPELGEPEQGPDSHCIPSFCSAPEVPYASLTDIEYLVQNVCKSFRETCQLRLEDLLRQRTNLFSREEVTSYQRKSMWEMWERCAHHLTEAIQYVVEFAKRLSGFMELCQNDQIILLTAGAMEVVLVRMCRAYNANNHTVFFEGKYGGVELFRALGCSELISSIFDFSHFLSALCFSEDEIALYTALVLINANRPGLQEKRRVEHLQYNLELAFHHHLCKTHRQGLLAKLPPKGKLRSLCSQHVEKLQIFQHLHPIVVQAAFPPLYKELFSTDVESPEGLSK
#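 Luciferase reporter read in Schneider cells carrying Gal4-RORγ (mouse) and UAS-Photinus luciferase; cells given compound 1 h before 700 uM copper sulfate induction, then incubated 20 h at ambient temperature.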
# Numbers stand for hits; - = inactive; ? = inconclusive; . = no result shown; [ ] = dose if it differs, or a comment. This is a sample that favours compounds with a hit; in the whole collection about 15% have one here. Calls come from the whole dose curve; as a rule, active = well fitted curve in the direction sought with a large enough effect; inconclusive = small, poorly fitted or top-dose-only effect, or another doubt; inactive = no such curve, though single readings can be large; an effect the other way counts as inactive or inconclusive.
SMILES,Gal4-VP16 FLuc,TDP1 cell CPT,DT40 TDP1 no CPT,ELG1 DNA repair,12-LOX inh,RORgamma inh
CC1(c2ccccc2)N(Cc2ccccc2F)C(=O)OC12CCN(Cc1cccnc1N)CC2 (configuration not stated),.,.,.,.,-,.
CC(=O)Nc1ccc(/C=N/NC(N)=S)cc1,-,-,-,.,-[22.9 µM],-
O=C(NC(=S)Nc1nc2c(s1)CCCC2)c1ccc(C(=O)c2ccccc2)cc1,?,-,-,?,?,?
N#C/C(=C/c1ccc(N2CCCCCC2)o1)c1ccc(Cl)cc1,7.1µM,15µM,18µM,?,.,7.1µM
COc1ccc(Cc2c(-c3ccc(C#N)cc3)nc3c(Cl)cc(C(F)(F)F)cn23)c(C)c1,.,?,18µM,.,?,.
CN1OC[C@@H]2CN(C(=O)C(C)(C)C)[C@H](c3cccc(-c4ccccc4)c3)C[C@@H]21,.,-,-,.,-,.
COc1ccc(OC)c(NC(=O)C2CCCN(S(=O)(=O)c3c(C)noc3C)C2)c1 (configuration not stated),?,-,?,?,-,-
Cc1nn(-c2nnc(C)c(=O)[nH]2)c(C)c1SCC(=O)Nc1ccc(C(C)C)cc1,-,-,?,-,-,1.1µM
COc1ccccc1N1CCN(C(=O)c2cccc(S(=O)(=O)N3CCCCCC3)c2)CC1,.,?,18µM,13µM,-,.
Cc1ccc2nc(N3CCC(C(=O)N4CCN(c5cccc(Cl)c5)CC4)CC3)[nH]c2c1,.,13µM,8.2µM,.,-,.
C=C1C(C(=O)Nc2cccc(SC)c2)C1C(=O)Nc1cccc(SC)c1 (configuration not stated),.,.,.,.,-,.
O=C(NCCc1ccc(Cl)cc1)C1CCc2nnc(-c3ccc(Cl)cc3Cl)n21 (configuration not stated),.,.,.,.,-[6.33 µM],.
Cn1nc(C(F)(F)F)c(-c2ccc(Br)cc2)c1NC(=O)c1cccnc1,-,?,13µM,-,-,-
COc1ccccc1-c1cc(N2CCN(c3ccccn3)CC2)c2onc(C)c2n1,.,.,.,.,89µM,.
CN(c1ccccc1)S(=O)(=O)c1ccc(NC(=S)NC(=O)C2CC2)cc1,?,?,12µM,-,?,11µM
CC1=NN(/C(=N\c2nnc(C)s2)Nc2ccccc2)[C@H](c2cccc3ccccc23)S1,?,23µM,?,?,-,?
COC(=O)CN(C(=S)Nc1ccc(F)cc1)C1CC(=O)N(c2ccccc2)C1=O (configuration not stated),-,-,-,-,-,-
CCOCCCNC(=O)C(c1ccc(OC)cc1)N(Cc1cccs1)C(=O)c1ccccn1 (configuration not stated),-,-,?,-,-,-
COc1ccc2sc(-c3ccc(N(C)C)cc3)c(C#CC(C)(C)O)c2c1,.,8.2µM,8.2µM,-,-,.
CC(C)c1nnc2ccc(N3CCCCCC3)nn12,.,.,.,.,-,.
COc1ccc(N(C)S(=O)(=O)c2cccc(C(=O)NC3=NCCS3)c2)cc1,?,-,?,?,-,6.3µM
CSc1cccc(NC(=O)O[C@@H]2CC[C@]3(C)C(CC[C@@H](O)[C@H]3CC(=O)NCc3ccccc3)[C@]2(C)CO)c1 (some centres not stated),.,.,.,.,-,.
Cc1ccc(C(=O)N2CCn3c(nn(-c4cccc(Cl)c4)c3=O)C2)cc1,.,.,.,.,-[6.33 µM],.
CC(C)(C)C(=O)Nc1ccc(NC(=O)C2CCCC2)cc1,.,.,.,.,-,.
CCOC(=O)C(NC(=O)/C=C/c1cc(Cl)c(OC)c(OC)c1)C(=O)OCC,.,.,.,.,-,.
SMILES,Gal4-VP16 FLuc,TDP1 cell CPT,DT40 TDP1 no CPT,ELG1 DNA repair,12-LOX inh,RORgamma inh
CCN1CCN(CCC(=O)Nc2cccc(OC)c2)CC1,-,-,-,-,-,-
CN(C)C(=O)CCc1c(-c2ccc(F)cc2)[nH]c2ccc(F)cc12,.,.,.,.,-,.
COc1cc(NC(=O)c2ccc(-c3ccc(Br)cc3)o2)ccc1NC(=O)C(C)C,-,15µM,18µM,-,-,-
CCOC(=O)C1(C)Oc2ccccc2C(C(=O)OC)=C1C(=O)OC (configuration not stated),-,?,16.4µM,-,-,-
COc1cccc(/C=N/NC(=S)NCCc2ccccc2)c1OC,?,?,-,-,?,11µM
O=C(Nc1ccncc1)c1ccc2c(c1)C(=O)N(C1CCCCC1)C2=O,11µM,18µM,23µM,-,-,?
COC(=O)c1c(C)[nH]c(C(=O)/C=C/c2ccc(C)cc2)c1C,3.98µM,-,-,?,-,0.316µM
COC(=O)c1ccc(NC(=S)NC(=O)c2c(-c3ccccc3)noc2C)cc1,?,-,-,?,-,7.1µM
COc1cccc(/C=C/c2onc(C)c2S(=O)(=O)N2CCC(C(=O)N3CCC(C)CC3)CC2)c1,.,?,16µM,.,?,.
COc1ccc(/C=C/c2c(-c3ccc(OC)cc3)oc(=O)c3cc(OC)c(OC)cc23)cc1,.,?,?,5.8µM,-,.
CCSc1nccc(-c2nn(-c3ccc(C)cc3)ccc2=O)n1,-,6.5µM,6.5µM,10µM,-,-
Cc1ccc(C)c(C(C)NC(=O)c2cccc(F)c2)c1 (configuration not stated),.,.,.,.,-,.
COc1ccc([N+](=O)[O-])cc1NC(=O)COC(=O)c1ccc2c(c1)NC(=O)CS2,.,.,.,.,-,.
CCCn1nc(C(=O)OCCOc2ccc(OC)cc2)c2ccccc2c1=O,.,.,.,.,-,.
Cc1cccc(C)c1NC(=O)C(c1ccc(C#N)cc1)n1c(=O)c(-c2cc3ccccc3[nH]2)nc2ccccc21 (configuration not stated),.,12µM,9.2µM,.,-,.
COCCNCc1ccc(C(C)C)cc1,-[10 µM],-,-,?,-,-
CC(=O)NC(c1ccccc1)c1nc(-c2cnc3ccccc3c2)cs1 (configuration not stated),.,12µM,21µM,.,-,.
CN1CCN(C(=O)CSc2nc3ccccc3o2)CC1,.,.,.,.,-,.
Cc1cc(SCC(=O)c2cccs2)n2nc(C)c(-c3ccccc3)c2n1,5.6µM,?,?,?,-,3.2µM
O=C(c1ccc2c(c1)OCO2)N1CCC2(CC1)NC(=O)N(c1ccccc1Cl)N2,.,.,.,.,2µM,.
O=C(NCc1cccc(Cl)c1)c1cc(COc2ccc3ncccc3c2)on1,10µM,16.4µM,20.6µM,?,-,-
COc1ccc(C(=O)C2CCCN(C(=O)c3cccnc3OC)C2)c(C)c1 (configuration not stated),-,?,?,-,-,-
Cc1ccc(NC(=O)CN(C)S(=O)(=O)c2ccc3[nH]c4c(c3c2)CCCC4)c(Cl)c1,.,?,18µM,.,?,.
O=C(Nc1cccc(F)c1)N1CCc2c(c3ccccc3n2CC2CC2)C1,.,.,.,.,-,.
CC(C(=O)NCc1cccnc1)N(c1ccc(Oc2ccccc2)cc1)S(C)(=O)=O (configuration not stated),.,.,.,.,-,.
